Screening data (PubChem)
BJeLR viab HTS: BJeLR cell viability loss, primary screen, luminescence, CellTiterGlo ATP; BJeLR fibroblasts viability, 48 h; HRASV12, hTERT and SV40 LT/ST transformed; viability loss activity score, % (concentration not given with the values); 30,000 compounds, 0.64% hits; AID 2275, 2010; in the data active means viability loss activity score above about 50%; inconclusive means no clear call, values can overlap the other calls; inactive means below about 35%;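 further: higher score means fewer live cells and less ATP luminescence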
A1 inhib: inducers of caspase activity in MEF A1-2A-BIM cells, primary screen, A1 inhibitor project, cell-based, CaspaseGlo luminescence; AID 2241, 2010; caspase-Glo luminescence, 3 h; percent of clofoctol signal, DMSO as zero; caspase activation, % (no concentration beside the values); 21,000 compounds, 0.51% hits;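 active means most replicate scores above 10, or exactly half above 10 with mean activity above 10; inconclusive means mean activity below 10 while half the replicates exceed 10; inactive means most replicate scores below 10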;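 further: effector caspase 3 and 7 activity cleaving a DEVD luciferin substrate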
Of the large screens only hits and unclear results are named; the others gave an inactive call; ! = not confirmed by another sample. Hits are enriched below; roughly 0.9% of the tested compounds scored in any of these assays.

O=C1c2ccccc2-[n+]2ccc3c([nH]c4ccccc43)c21	BJeLR viab HTS 130
COC(=O)CC(O)(CCCC(C)(C)O)C(=O)O[C@@H]1C(OC)=C[C@]23CCCN2CCc2cc4c(cc2[C@@H]13)OCO4 (stereo not given in full)	A1 inhib 10 (no result: BJeLR viab HTS)
CC1=CC(C)(C)N(S(=O)(=O)c2ccc(C)cc2)c2ccccc21	BJeLR viab HTS 56.7
CCOC(=O)c1cnc(N2CCOCC2)nc1N	none
CC(=O)NC(C)c1ccccc1 (stereo not given)	none
OC[C@H]1O[C@@H](n2cnc3c(NCc4ccco4)ncnc32)[C@H](O)[C@@H]1O	none
C[C@@H]1CN([C@H](C)CO)C(=O)c2cccc(NC(=O)Nc3ccc(C(F)(F)F)cc3)c2O[C@@H]1CN(C)C(=O)Nc1ccccc1	none (no result: A1 inhib)
C/C(=C\C=C\C(C)C)CCC/C(C)=C/COc1c(O)cc2c(c1O)CNC2=O	none
C=C1C(=O)O[C@H]2[C@H]1[C@@H](OC(=O)/C(C)=C/C)C(OC(C)=O)/C(C(=O)OC)=C\CC[C@@]1(C)O[C@H]21 (stereo not given in full)	BJeLR viab HTS 61
COc1cccc2c1C(=O)c1ccc3c(c1C2=O)C(=O)CC(C)(O)C3 (stereo not given)	none
Cn1cnc([N+](=O)[O-])c1Sc1ncnc2nc[nH]c12	BJeLR viab HTS 88
CNC[C@@H]1Oc2ccc(NC(=O)Nc3c(C)noc3C)cc2C(=O)N([C@H](C)CO)C[C@H]1C	A1 inhib 16.1
C[C@@H]1C[C@H]2OCC3=CCC[C@H]([C@]1(CC(O)c1ccoc1)C(=O)O)[C@]32CO (stereo not given in full)	BJeLR viab HTS 92
COc1cccc(NC(=O)Cn2c(=O)c3cccn3c3ccccc32)c1	none
C[C@@H]1CN([C@H](C)CO)C(=O)c2cccc(N(C)C)c2O[C@@H]1CN(C)S(C)(=O)=O	none (no result: A1 inhib)
C=C1C(=O)O[C@@H]2[C@H]3O[C@]3(C)CCC=C(C)CC[C@@H]12	none
O=C(Nc1ccccc1)c1cc([N+](=O)[O-])ccc1Cl	none
Cc1ccc(SCc2cc(=O)[nH]c(Nc3nc(C)c4ccccc4n3)n2)cc1	none
CC(=O)O[C@H]1[C@H](Oc2ccccc2COC(=O)C2(O)C=CCCC2=O)O[C@H](CO)[C@@H](O)[C@@H]1O (stereo not given in full)	none
CN(C)c1ncnc2c1ncn2C1OC(CO)C(N)C1O (stereo not given)	none
CCOC(=O)c1c2c(n3ccccc13)C(=O)c1ccccc1C2=O	none
CCc1ccc(N=Cc2c(O)n(-c3ccccc3)c(=O)c3ccccc23)cc1	A1 inhib 40.7
CN1C(=O)[C@@]2(Cc3ccccc3)SSS[C@]1(CO)C(=O)N2C	BJeLR viab HTS 87, A1 inhib 31
COc1cc(C2Nc3ccccc3S2)cc(OC)c1OC (stereo not given)	none
C[C@@H]1CN([C@H](C)CO)C(=O)c2cc(NC(=O)Cc3cn(C)c4ccccc34)ccc2O[C@H]1CN(C)C(=O)Nc1ccc2c(c1)OCO2	none
C[C@H](CO)N1C[C@H](C)[C@@H](CN(C)C(=O)Nc2ccc3c(c2)OCO3)Oc2c(NC(=O)Nc3cccc4ccccc34)cccc2C1=O	none (no result: A1 inhib)
C=C1C(=O)O[C@H]2[C@H]1[C@@H](OC(=O)C(C)(O)C(C)Cl)C(OC(C)=O)/C(C(=O)OC)=C\CC[C@@]1(C)O[C@H]21 (stereo not given in full)	BJeLR viab HTS 84.9
N#Cc1c(N)nc(Sc2ccc(Cl)cc2)c(C#N)c1-c1ccccc1	A1 inhib 42
C[C@@H]1CN([C@@H](C)CO)C(=O)c2cccc(NS(C)(=O)=O)c2O[C@@H]1CN(C)Cc1ccc(-c2ccccc2)cc1	none (no result: A1 inhib)
CNC[C@@H]1Oc2ccc(NC(=O)Nc3c(C)noc3C)cc2C(=O)N([C@@H](C)CO)C[C@@H]1C	none
CS(=O)c1sc(C(=O)OCc2ccccc2)c2c1C(=O)CC(C)(C)C2 (stereo not given)	BJeLR viab HTS 116
O=C1C[C@H](c2ccccc2)Oc2c(Cc3ccccc3O)c(O)cc(O)c21	none
C=CC1CCC(O)C(N(C)C(=S)Nc2ccccc2)C1 (stereo not given)	none
Cc1cc(C)cc(NC(=O)CN2C=NS(=O)(=O)c3ccccc32)c1	none
Nc1nc(Cl)nc2c1ncn2C1OC(CO)[C@H](O)[C@H]1F (stereo not given in full)	BJeLR viab HTS 54
C[C@H](CO)N1C[C@H](C)[C@H](CN(C)C(=O)Nc2ccc3c(c2)OCO3)Oc2c(NC(=O)c3ccc(-c4nccs4)cc3)cccc2C1=O	none (no result: A1 inhib)
O=C1C(SCCO)=C(SCCO)C(=O)c2ccccc21	BJeLR viab HTS 117
Cc1nc(-c2ccc(S(=O)(=O)N3CCCc4ccccc43)s2)cs1	BJeLR viab HTS 56
C[C@H](CO)N1C[C@H](C)[C@@H](CN(C)Cc2ccc(C(F)(F)F)cc2)Oc2c(NC(=O)c3ccncc3)cccc2C1=O	none (no result: A1 inhib)
CC(C)NC(=O)Nc1ccc2c(c1)C(=O)N([C@@H](C)CO)C[C@H](C)[C@H](CN(C)C(=O)NC(C)C)O2	none
O=C(NCCN1CCN(Cc2ccccc2)CC1)c1ccc2c(Cl)c3c(nc2c1)CCCC3	none (no result: A1 inhib)
CCCc1nc(N)c(C#N)c(-c2ccccc2)c1CC	none
CC1(C)CC(=O)C=C(Sc2nc3ccccc3o2)C1	BJeLR viab HTS 76
CC(C)=CCNc1ncnc2nc[nH]c12	none
O=C1c2ccccc2C(=O)N1C(CO)C(O)c1ccccc1 (stereo not given)	none
Cc1ccn2cc(CCNC(=O)c3ccc(C(F)(F)F)cc3)nc2c1	none
CC(C)NC(=O)Nc1cccc2c1O[C@@H](CN(C)S(=O)(=O)c1cn(C)cn1)[C@@H](C)CN([C@@H](C)CO)C2=O	none (no result: A1 inhib)
CCCc1ccc(O)c(N)c1	none
O=C(Nc1ccccc1)OCCCc1ccccc1	none
CCOc1ccc(-c2c(C#N)c(N)nc(SCC(=O)c3ccc(Cl)cc3)c2C#N)cc1	A1 inhib 16
C=C(CO)C(=O)O[C@H]1C[C@@]23O[C@@H]2CC/C(=C/[C@H]2OC(=O)C(=C)[C@H]12)CO[C@@H]3O	none
Cc1ccc(S(=O)(=O)N(C)C[C@@H]2Oc3ccc(NS(=O)(=O)c4ccc(Cl)cc4)cc3C(=O)N([C@@H](C)CO)C[C@@H]2C)cc1	none
Cc1ccc(S(=O)(=O)/C(C#N)=C/c2sccc2C)cc1	none
Oc1c(C(c2ccncc2)N2CCCC2)ccc2cccnc12 (stereo not given)	none
Cc1cc(C)cc(NC(=O)CN2C(=O)CCc3ccccc32)c1	A1 inhib 11
COc1ccccc1CC(=O)Nc1ccc(-c2nc3ccccc3[nH]2)cc1	A1 inhib 29
C[C@@H]1CN([C@@H](C)CO)C(=O)c2cc(NC(=O)CCC(F)(F)F)ccc2O[C@H]1CN(C)Cc1ccc(Cl)c(Cl)c1	none
CCN1CNC(=S)N(c2ccccc2)C1	none
On1onc2c3cc(-c4ccccc4)nc3ccc21	BJeLR viab HTS 60.7
CC1=C(c2ccc(C)cc2)S(=O)(=O)NC1=NC(C)C12CC3CC(CC(C3)C1)C2 (stereo not given)	none
Cc1cc(C(=O)Nc2cccc3c2O[C@H](CN(C)C)[C@H](C)CN([C@@H](C)CO)C3=O)n(C)n1	none (no result: A1 inhib)
COc1cccc2c1C(=O)c1c(O)c3c(c(O)c1C2=O)C[C@@](O)(C(=O)CO)C[C@@H]3O[C@H]1C[C@H](N)[C@H](O)[C@H](C)O1	BJeLR viab HTS 109, A1 inhib 16
FC(F)(F)c1[nH]nc(-c2ccccc2)c1C12CC3CC(CC(C3)C1)C2	A1 inhib 11
